Data taken from PubChem BioAssay.
Calls of active or inactive are those of the source. The rule behind the calls is not given here.

Assay: inhibition of Brca1/Bard1 split-luciferase complementation, confirmation, counter-screen for Mdm2/MdmX interaction inhibitor project, luminescence, single concentration (AID 504668)
Details: Brca1/Bard1 bimolecular luciferase complementation counterscreen, at 8 µM, stronger effect = higher value

For `Cc1ccc(C(C)C)cc1OCC(=O)Nc1nnc(C2CC2)s1`, the inhibition was 33.4% (active).
With `CC(=O)NC(c1ccco1)c1ccc2cccnc2c1O` (configuration not stated) the inhibition was 27.7% (active).
In the case of `COc1ccc(C(=O)C(CN2CCCC2)c2ccccc2)cc1` (configuration not stated), the inhibition is reported as 27.6% (active).
With `C/C(=N\Nc1nc(-c2ccccn2)nc2ccccc12)c1ccc(F)cc1` the inhibition was 34.4% (active).
In the case of `Oc1ccc(COCc2ccccc2)c2cccnc12`, the inhibition is reported as 28.7% (active).
In the case of `O=C(CCCN1C(=O)/C(=C/c2ccccc2)SC1=S)Nc1ccccc1O`, the inhibition is reported as 29.9% (active).
With `CCCCNc1c(-c2ccc(OC)c(SC3CCCCC3)c2)nc2ccc(C)cn12` the inhibition was 28.6% (active).
With `CN(C)CCNC(=O)/C(=C/c1ccc(-c2ccc(Cl)cc2Cl)o1)NC(=O)c1ccccc1` the inhibition was 26.3% (active).
In the case of `CCOC(=O)CSC1=NC(=O)/C(=C/c2ccc(OC)cc2)S1`, the inhibition is reported as 32.1% (active).
For `CCOc1ccccc1Nc1nnc(SC(C)C(=O)Nc2nc(-c3ccccc3)cs2)s1` (configuration not stated), the inhibition was 35.2% (active).
For `Cc1ccc(N=Nc2ccc(O)c3ncccc23)cc1C`, the inhibition was 25.6% (active).
In the case of `CC1(C)Cc2ccccc2C2=NNC(=O)C2=N1`, the inhibition is reported as 29.2% (active).
With `Cc1ccc(C(=O)Nc2nc(-c3ccccn3)cs2)cc1S(=O)(=O)N1CCOCC1` the inhibition was 23.2% (active).
With `COc1cccc(C(NC(C)=O)c2ccc3cccnc3c2O)c1` (configuration not stated) the inhibition was 29.3% (active).
With `CCOC(=O)c1c(CN(C)C)n(C)c2c(O)c(N=NC(N)=O)c3ccc(Br)cc3c12` the inhibition was 27.9% (active).
In the case of `O=C1/C(=C/c2ccc(F)cc2)SC(=S)N1CCCC(=O)N1CCCCC1CCO` (configuration not stated), the inhibition is reported as 23.7% (active).
With `FC(F)(F)c1ccc(CN2C[C@@H]3C(c4ccccc4)C4(c5ccccc5)CC3(C4)[C@H]2c2ccccc2)cc1` (some centres not stated) the inhibition was 27.2% (active).
